The sample as a whole holds a higher share of hits than the screen did.
miR-122 inh: miR-122 sensor activation; Huh7 psiCHECK-miR122 Renilla luciferase sensor, 48 h; 340,000 compounds, 0.14% hits; AID 623901; activation, % at 12.5 µM;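 active = mean activation of 30% or more, with every replicate also reaching 30%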;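 note: 0% = median of neutral control wells and 100% = median of positive control wells; higher luciferase signal means stronger suppression of miR-122 activity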
Active calls of the source: *.

SMILES	miR-122 inh
COc1ccc(C#Cc2ccc3c(c2)O[C@H](CN(C)C)[C@@H](C)CN([C@H](C)CO)S3(=O)=O)cc1	-6.8
C/C=C/c1ccc2c(c1)O[C@H](CN(C)CCC)[C@H](C)CN([C@H](C)CO)S2(=O)=O	-1.5
COc1ccccc1S(=O)(=O)N(C)C[C@@H]1Oc2cc(/C=C/c3ccccc3)ccc2S(=O)(=O)N([C@H](C)CO)C[C@@H]1C	7.8
C[C@@H]1CN([C@@H](C)CO)C(=O)c2cc(C3=CCCCC3)cnc2O[C@H]1CN(C)C(=O)Cc1ccccc1	-5.0
C[C@@H]1CN([C@H](C)CO)C(=O)c2cc(-c3cncnc3)cnc2O[C@H]1CN(C)Cc1ccc(Oc2ccccc2)cc1	38.5*
CO[C@H]1CN(C)C(=O)c2ccc(NC(=O)Nc3ccccc3)cc2OC[C@@H](C)N(C(C)=O)C[C@@H]1C	-2.3
CCCC(=O)Nc1ccc2c(c1)C(=O)N(C)C[C@@H](OC)[C@H](C)CN(CCC)[C@H](C)CO2	-0.7
C[C@@H]1CN([C@@H](C)CO)C(=O)c2cc(C#CC3(O)CCCC3)cnc2O[C@@H]1CN(C)S(=O)(=O)c1ccccc1	-0.5
C[C@@H]1CN([C@@H](C)CO)C(=O)c2cc(-c3ccc(F)cc3)cnc2O[C@H]1CN(C)Cc1cccnc1	2.3
COc1ccccc1-c1cnc2c(c1)C(=O)N([C@@H](C)CO)C[C@H](C)[C@H](CN(C)Cc1ccccc1)O2	-8.6
C[C@@H]1CN([C@H](C)CO)S(=O)(=O)c2ccc(C#Cc3ccc(F)cc3)cc2O[C@@H]1CN(C)S(C)(=O)=O	-22.4
COc1ccc(S(=O)(=O)Nc2ccc3c(c2)CC(=O)N([C@H](C)CO)C[C@H](C)[C@H](CN(C)Cc2ccc(C(=O)Nc4ccccc4N)cc2)O3)cc1	-211.9
O=C(C1CCOCC1)N1[C@H](CO)[C@H]2c3ccccc3NC[C@H]21	41.7*
CCC(=O)N(C)C[C@H]1Oc2cc(C#Cc3cccnc3)ccc2S(=O)(=O)N([C@@H](C)CO)C[C@H]1C	-15.6
CC(C)C(=O)Nc1ccc2c(c1)C(=O)N(C)[C@H]1CC[C@H](CC(=O)NCCc3ccccc3)O[C@H]1CO2	53.3*
NCC12CC3CC(C1)CC(c1ccc(Br)cc1)(C3)C2	34.3*
C[C@@H]1CN([C@H](C)CO)C(=O)c2cc(-c3cccc(C#N)c3)cnc2O[C@@H]1CN(C)C(=O)C1CCCCC1	5.7
C[C@@H]1CN([C@@H](C)CO)C(=O)c2cc(Br)cnc2O[C@@H]1CN(C)Cc1cccc(F)c1	5.6
C[C@@H]1CN([C@H](C)CO)C(=O)c2cc(-c3cccc(F)c3)cnc2O[C@H]1CN(C)C(=O)c1cccc(F)c1	-0.2
CC(C)CC#Cc1cnc2c(c1)C(=O)N([C@@H](C)CO)C[C@@H](C)[C@@H](CN(C)C(=O)Cc1ccccc1)O2	9.2
COc1ccc(OC)c(NS(=O)(=O)c2ccc(N3CCCC3=O)cc2)c1	-120.0
COc1cccc(CNC(=O)C[C@H]2CC[C@@H]3[C@@H](COc4ccc(NC(C)=O)cc4C(=O)N3C)O2)c1	53.3*
CC(=O)N(C)C[C@@H]1Oc2cc(C#C[C@H](C)O)ccc2S(=O)(=O)N([C@H](C)CO)C[C@H]1C	7.0
C[C@@H]1CN([C@@H](C)CO)C(=O)Cc2cc(NC(=O)Nc3ccc(C(F)(F)F)cc3)ccc2O[C@H]1CN(C)CC1CCCCC1	31.5*
CC(C)C#Cc1ccc2c(c1)O[C@@H](CN(C)CC1CCCC1)[C@H](C)CN([C@@H](C)CO)S2(=O)=O	-6.7
SMILES	miR-122 inh
CCCNC(=O)N(C)C[C@@H]1Oc2ncc(C#C[C@H](C)O)cc2C(=O)N([C@@H](C)CO)C[C@@H]1C	-2.2
COc1ccc(-c2oc3ncn(CCN4CCOCC4)c(=N)c3c2-c2ccc(OC)cc2)cc1	41.8*
C[C@H](CO)N1C[C@H](C)[C@H](CN(C)Cc2ccccc2F)Oc2ncc(/C=C/c3ccccc3)cc2C1=O	-3.3
CCOC(=O)c1ccc(NC(=O)c2ccc(CN3CCOCC3)cc2)cc1	37.6*
CC(C)CC#Cc1cnc2c(c1)C(=O)N([C@H](C)CO)C[C@H](C)[C@H](CN(C)C(=O)C1CCCCC1)O2	-2.1
CC(C)CC#Cc1ccc2c(c1)O[C@H](CN(C)C(=O)NC1CCCC1)[C@@H](C)CN([C@H](C)CO)S2(=O)=O	-56.0
CCCNC(=O)N1C[C@@H](C)[C@H](OC)CN(C)C(=O)c2cc(NS(=O)(=O)CC)ccc2OC[C@H]1C	-2.0
CCCNC(=O)C[C@@H]1CC[C@H]2[C@H](COc3ccc(NC(=O)c4ccc5c(c4)OCO5)cc3C(=O)N2C)O1	-101.7
COc1ccccc1-c1cnc2c(c1)C(=O)N([C@H](C)CO)C[C@H](C)[C@@H](CN(C)C(=O)CN(C)C)O2	6.1
CN(C)S(=O)(=O)c1cccc(NC(=S)N/N=C/c2ccc(O)c(O)c2O)c1	69.8*
COCC(=O)N(C)C[C@H]1Oc2ncc(C#Cc3ccccc3OC)cc2C(=O)N([C@@H](C)CO)C[C@@H]1C	-2.5

Screening data deposited in PubChem by Broad Institute.
